Like-named read-outs stand apart in the source and are kept apart here.

For one assay, the system named is AAK1. Also on record: species or system human, MV4-11 + K-562 + COLO205 + SK-N-BE2 + OVCAR-8. The settings on record: read-out: apparent Kd, n = 1.
A further assay relates to BMP2K. The arrangement: species or system human, MV4-11 + K-562 + COLO205 + SK-N-BE2 + OVCAR-8. The settings on record: read-out: apparent Kd, n = 1.
The subject of another assay is CLK1. The arrangement: species or system human, MV4-11 + K-562 + COLO205 + SK-N-BE2 + OVCAR-8. To be noted: read-out: apparent Kd, n = 1.
The subject of the next assay is CLK4. The arrangement: species or system human, MV4-11 + K-562 + COLO205 + SK-N-BE2 + OVCAR-8. The settings on record: read-out: apparent Kd, n = 1.
Another assay concerns CSNK2A2. The arrangement: species or system human, MV4-11 + K-562 + COLO205 + SK-N-BE2 + OVCAR-8. The settings on record: read-out: apparent Kd, compound concentrations: 100 nM and 1000 nM (sheet 'Samples'), n = 1.
The next assay has as its system GSK3A. Also on record: species or system human, MV4-11 + K-562 + COLO205 + SK-N-BE2 + OVCAR-8. To be noted: read-out: apparent Kd, compound concentrations: 100 nM and 1000 nM (sheet 'Samples'), n = 1.
For a further assay, the system named is GSK3B. The arrangement: species or system human, MV4-11 + K-562 + COLO205 + SK-N-BE2 + OVCAR-8. To be noted: read-out: apparent Kd, compound concentrations: 100 nM and 1000 nM (sheet 'Samples'), n = 1.
The subject of a further assay is NUAK1. Also on record: species or system human, MV4-11 + K-562 + COLO205 + SK-N-BE2 + OVCAR-8. The settings on record: read-out: apparent Kd, compound concentrations: 100 nM and 1000 nM (sheet 'Samples'), n = 1.
The next assay addresses Q6ZSR9 (human, UniProt Q6ZSR9). Also on record: species or system MV4-11 + K-562 + COLO205 + SK-N-BE2 + OVCAR-8. To be noted: read-out: apparent Kd, n = 1.
Another assay deals with CSNK2A1;CSNK2A3. The arrangement: species or system human, MV4-11 + K-562 + COLO205 + SK-N-BE2 + OVCAR-8. The settings on record: read-out: apparent Kd, compound concentrations: 100 nM and 1000 nM (sheet 'Samples'), n = 1.
The subject of another assay is GAK. The arrangement: species or system human, MV4-11 + K-562 + COLO205 + SK-N-BE2 + OVCAR-8. The settings on record: read-out: apparent Kd; compound concentrations: 100 nM and 1000 nM (sheet 'Samples'), CATDS: 2.8408815024035201E-2; n = 1.
The test system of a further assay is MELK. The arrangement: species or system human, MV4-11 + K-562 + COLO205 + SK-N-BE2 + OVCAR-8. To be noted: read-out: apparent Kd; compound concentrations: 100 nM and 1000 nM (sheet 'Samples'), CATDS: 2.6674495002574999E-2; n = 1.
The next assay deals with FLT4. The arrangement: species or system human, MV4-11 + K-562 + COLO205 + SK-N-BE2 + OVCAR-8. The settings on record: read-out: apparent Kd; compound concentrations: 100 nM and 1000 nM (sheet 'Samples'), CATDS: 3.5350973360848997E-2; n = 1.
Where [1] appears, read: compound concentrations:100 nM and 1000 nM (sheet 'Samples').

Sequence of Q6ZSR9 (Q6ZSR9 whole entry, looked up): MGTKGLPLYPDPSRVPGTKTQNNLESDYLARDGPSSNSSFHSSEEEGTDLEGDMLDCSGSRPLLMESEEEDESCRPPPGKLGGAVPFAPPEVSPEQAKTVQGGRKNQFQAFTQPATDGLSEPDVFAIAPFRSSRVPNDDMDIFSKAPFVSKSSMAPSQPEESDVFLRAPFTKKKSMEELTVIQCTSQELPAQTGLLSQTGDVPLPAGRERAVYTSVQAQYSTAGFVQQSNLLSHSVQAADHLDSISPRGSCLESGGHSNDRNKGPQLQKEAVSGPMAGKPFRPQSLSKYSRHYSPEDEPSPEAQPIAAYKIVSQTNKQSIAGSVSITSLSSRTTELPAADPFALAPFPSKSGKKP

Take `CCN(CC)Cc1ccc(Nc2nccc(-c3cnn4ncccc34)n2)cc1` [GW780056X]: the potency estimated from few doses in the assay with AAK1 (compound concentrations: 100 nM and 1000 nM (sheet 'Samples'), CATDS: 2.17265123337868E-2) is 1.01 µM; with BMP2K (compound concentrations: 100 nM and 1000 nM (sheet 'Samples'), CATDS: 1.8132469854257299E-2) it was 1.95 µM; in the assay on CLK1 (compound concentrations: 100 nM and 1000 nM (sheet 'Samples'), CATDS: 3.2985166948547001E-2), 0.346 µM; in the assay on CLK4 (compound concentrations: 100 nM and 1000 nM (sheet 'Samples'), CATDS: 3.0818268189282499E-2) it was 0.403 µM; with CSNK2A2 (CATDS: 1.97839070790959E-2), 1.38 µM; with GSK3A (CATDS: 2.5871712918447001E-2) it was 0.616 µM. The potency estimated from few doses with GSK3B (CATDS: 2.3506229340690101E-2) was 0.798 µM; in the assay with NUAK1 (CATDS: 0.242637090604084), 0.0116 µM; with Q6ZSR9 (compound concentrations: 100 nM and 1000 nM (sheet 'Samples'), CATDS: 2.1989322106712401E-2), 0.971 µM.
Take `Cc1n[nH]c2cc(Nc3ccnc(Nc4cccc(CN5CCOCC5)c4)n3)ccc12` [GW682569X]: the potency estimated from few doses in the assay with AAK1 (compound concentrations: 100 nM and 1000 nM (sheet 'Samples'), CATDS: 0.12351757147220301) was 0.729 µM; with BMP2K (compound concentrations: 100 nM and 1000 nM (sheet 'Samples'), CATDS: 0.100079515212571), 1.25 µM; with Q6ZSR9 (compound concentrations: 100 nM and 1000 nM (sheet 'Samples'), CATDS: 0.10935758268406801) it was 0.981 µM.
`O=C1N=C(NCc2c(Cl)cccc2Cl)S/C1=C\c1ccc2ncccc2c1` [RO4600445-000]: the potency estimated from few doses with AAK1 (compound concentrations: 100 nM and 1000 nM (sheet 'Samples'), CATDS: 0.26661690920713499) is 1.13 µM; in the assay with CLK4 (compound concentrations: 100 nM and 1000 nM (sheet 'Samples'), CATDS: 0.27673451036998298) it was 1.05 µM; in the assay with Q6ZSR9 (compound concentrations: 100 nM and 1000 nM (sheet 'Samples'), CATDS: 0.220638600653874), 1.68 µM.
`c1ccc(-c2n[nH]cc2Nc2ccnc3ccccc23)nc1` [GW694077X]: the potency estimated from few doses was 0.0229 µM in the assay with AAK1 (compound concentrations: 100 nM and 1000 nM (sheet 'Samples'), CATDS: 0.15981280907647699); 0.0316 µM with BMP2K (compound concentrations: 100 nM and 1000 nM (sheet 'Samples'), CATDS: 0.12898106830803699); 0.116 µM with CLK1 (compound concentrations: 100 nM and 1000 nM (sheet 'Samples'), CATDS: 6.3259021647505201E-2); 0.948 µM in the assay with CLK4 (compound concentrations: 100 nM and 1000 nM (sheet 'Samples'), CATDS: 2.8276062957920199E-2); 0.87 µM in the assay with CSNK2A1;CSNK2A3 (CATDS: 2.9027112719044901E-2); 1.07 µM with CSNK2A2 (CATDS: 2.7289326995804501E-2). The potency estimated from few doses was 0.933 µM in the assay on GAK; 1.15 µM in the assay with MELK; 0.0221 µM with Q6ZSR9 (compound concentrations: 100 nM and 1000 nM (sheet 'Samples'), CATDS: 0.16373298432482).
For `CS(=O)(=O)Nc1ccc(-c2ccnc3[nH]ccc23)cc1` [GSK993273A], the potency estimated from few doses is 1.89 µM in the assay on AAK1 (setting [1]); 2 µM with BMP2K (setting [1]); 1.11 µM in the assay on CLK1 (setting [1]); 1.44 µM in the assay on CLK4 (setting [1]); 2.01 µM in the assay with Q6ZSR9 (setting [1]).
With `O=C1N=C(N[C@H](CO)c2ccccc2)S/C1=C\c1ccc2ncccc2c1` [RO4554339-000], the potency estimated from few doses was 0.735 µM in the assay with AAK1 (compound concentrations: 100 nM and 1000 nM (sheet 'Samples'), CATDS: 0.10816447707824001); 0.111 µM in the assay on CSNK2A1;CSNK2A3 (CATDS: 0.26590884807239001); 0.0802 µM in the assay with CSNK2A2 (CATDS: 0.32699476113935999); 1.32 µM with Q6ZSR9 (compound concentrations: 100 nM and 1000 nM (sheet 'Samples'), CATDS: 9.0735809704368106E-2).
Regarding `COc1cc[nH]c1/C=C1\C(=O)Nc2ccc([N+](=O)[O-])c(N3CC[C@@H](O)C3)c21` [RO0504985-000], the potency estimated from few doses in the assay with AAK1 (compound concentrations: 100 nM and 1000 nM (sheet 'Samples'), CATDS: 0.119322014743116) was 0.0462 µM; with BMP2K (compound concentrations: 100 nM and 1000 nM (sheet 'Samples'), CATDS: 0.146188418361926) it was 0.033 µM; in the assay on FLT4 it was 1.02 µM; in the assay on GSK3A (CATDS: 6.9215882134984696E-2) it was 0.143 µM; in the assay with GSK3B (CATDS: 8.07850710279054E-2), 0.0997 µM; in the assay on NUAK1 (CATDS: 0.113358948941002), 0.0506 µM. Besides, the potency estimated from few doses with Q6ZSR9 (compound concentrations: 100 nM and 1000 nM (sheet 'Samples'), CATDS: 0.13185454777653499) is 0.039 µM.
As for `O=C1N=C(N[C@@H](CO)Cc2ccccc2)S/C1=C\c1ccc2ncccc2c1` [RO4509200-000], the potency estimated from few doses in the assay on AAK1 (compound concentrations: 100 nM and 1000 nM (sheet 'Samples'), CATDS: 0.15010438596183701) was 0.551 µM; with BMP2K (compound concentrations: 100 nM and 1000 nM (sheet 'Samples'), CATDS: 0.102719601142922) it was 1.46 µM; in the assay with CLK1 (compound concentrations: 100 nM and 1000 nM (sheet 'Samples'), CATDS: 0.20013343303713499) it was 0.329 µM; in the assay with CLK4 (compound concentrations: 100 nM and 1000 nM (sheet 'Samples'), CATDS: 0.162916549975684) it was 0.47 µM; with Q6ZSR9 (compound concentrations: 100 nM and 1000 nM (sheet 'Samples'), CATDS: 0.142532878113064), 0.613 µM.

The record behind these values is publication PMC11062922 (Nature Chemical Biology, 2023).
